The values below come from PubChem BioAssay AID435030 (The Scripps Research Institute Molecular Screening Center, 2010).

The inhibition is the relative decrease from the control value, in per cent.

Where “and” joins values, the source holds several entries; their conditions need not be identical. Identical values can stand only once. Out of some 330,000 compounds screened, about 940 (0.28%) were called active. No stated cut-off is given here; in the data, active means inhibition above about 12%; inactive means the rest. The sample as a whole holds a higher share of actives than the screen did. Some compounds were tested as several samples or in several runs, with calls that do not always agree.

The assay in a line: reduced growth of AddAB-expressing E. coli cells – absorbance, AddAB inhibitor project, primary screen (AID 435030).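 Further: 0% = vehicle wells of infected cells.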 Particulars: E. coli expressing H. pylori AddAB, at 11.9 µM, stronger effect = higher value.
Regarding `O=C(CCNC(=O)c1ccccc1)NN=Cc1ccc(Br)o1`, the inhibition was -1.39% (inactive).

Regarding `OCCNCCOc1ccc(Cl)c(Cl)c1`, the inhibition is 0.51% (inactive).

`O=C(NNC(=O)C1C2CCC(C2)C1C(=O)O)c1ccc(Cl)cc1` (configuration not stated): the inhibition was -0.52% (inactive).

Take `Cc1ccc(C23CC4CC(CC(C(=O)NCC(=O)O)(C4)C2)C3)cc1`: the inhibition was 1.92% (inactive).

Regarding `CC(C)(C)NC(=O)COC(=O)c1cc(Br)ccc1Cl`, the inhibition is 1.15% (inactive).

Consider `COc1ccc(C(=O)NCC(=O)N/N=C/c2ccc([N+](=O)[O-])o2)cc1OC`, for which the inhibition is 9.43% (inactive).

`Cc1occc(=O)c1OCc1c(Cl)cccc1Cl`: the inhibition was -0.74% (inactive).

With `O=C(CC(O)(C(F)(F)F)C(F)(F)F)Nc1ccc(Cl)c(Cl)c1`, the inhibition is 18.6% (active).

Turning to `CC(=O)c1c(C)n([O-])c2ccccc2[n+]1=O`, the inhibition was 38.5% (active).

`COc1ccc(C(=O)c2c(C)c(CCC#N)n3ccccc23)c(OC)c1`: the inhibition was 4.64% (inactive).

Turning to `Cc1nn(C)c(C)c1Sc1ccccc1N`, the inhibition was -0.51% (inactive).

In the case of `Cc1cnc(NC(=O)c2ccccn2)s1`, the inhibition was -4.66% (inactive).

Regarding `CO/N=C(\C(=O)N[C@@H]1C(=O)N2C(C(=O)O)=C(COC(C)=O)CS[C@H]12)c1csc(N)n1` (stereo in doubt), the inhibition is 98.8% (active) and 99.7% (active) and -0.42% (inactive).

As to `CSCc1ccc(C(=O)Nc2cc(C)cc(C)c2)cc1`, the inhibition was 0.9% (inactive).

For the compound `Cc1ccc(Cl)cc1NC(=S)N(CCN(C)C)Cc1cccs1`, the inhibition is 4.63% (inactive).

For the compound `CC1=C(C(=O)OCc2ccccc2)C(c2ccco2)n2ncnc2N1` (configuration not stated), the inhibition is 14.7% (active).

`FC(F)(F)c1ccc2nnc(-c3c(Cl)cccc3Cl)n2c1`: the inhibition is 2.64% (inactive).

For the compound `CCn1c(=O)c([N+](=O)[O-])c(NCc2ccc3c(c2)OCO3)c2ccccc21`, the inhibition is -0.08% (inactive).

In the case of `CC1C(=O)N2CCCc3cc(S(=O)(=O)NCc4ccc(F)cc4)cc1c32` (configuration not stated), the inhibition is -1.44% (inactive).

Turning to `Oc1ccc(Br)cc1/C=N/Nc1ccccn1`, the inhibition is 4.69% (inactive).

Consider `NC(=O)COC(=O)c1sc2cc(F)ccc2c1Cl`, for which the inhibition is 1.69% (inactive).

Take `Cc1nn(CC#N)c(=O)n1N(C)c1ncc(C(F)(F)F)cc1Cl`: the inhibition was -0.77% (inactive).

As to `CSCCC(NC(=O)c1cc([N+](=O)[O-])cc([N+](=O)[O-])c1)c1nc2ccccc2[nH]1` (configuration not stated), the inhibition is 2.67% (inactive).

For the compound `Cc1cc(C)c2c(c1)cc(C)c1nnc(SCC(=O)Nc3cc(C)on3)n12`, the inhibition was 1.96% (inactive).

For the compound `CCOc1ccccc1NC(=O)C12CC3CC(C1)CC(c1ccc(C)cc1)(C3)C2`, the inhibition is 78.7% (active).

With `COc1ccccc1NC(=S)N1CCC(NC(=O)C23CC4CC(CC(C4)C2)C3)CC1`, the inhibition was 4.75% (inactive).

With `Cc1cn(C2OC[C@@H](O)[C@@H]2CO)c(=O)[nH]c1=O` (some centres not stated), the inhibition was 0.5% (inactive).

In the case of `CCOc1ccc(N(CC(=O)Nc2ccccc2F)S(=O)(=O)c2c(C)[nH]c(=O)[nH]c2=O)cc1`, the inhibition is 3.71% (inactive).

In the case of `C=CCNC(=O)c1csc(-c2ccccc2)n1`, the inhibition is 0.48% (inactive).

On to `Cc1nnc(SCCCCSc2nnc(C)c(=O)[nH]2)[nH]c1=O`, for which the inhibition was -1.42% (inactive).

In the case of `CCOc1ccc(NC(=O)CN(C)C(=O)Cc2sc(C)nc2-c2ccc(F)cc2)cc1OCC`, the inhibition is 1.75% (inactive).

Take `C=C1CCN([C@H](C(=O)NCc2cc(OC)c(OC)c(OC)c2)C(C)C)S(=O)(=O)c2ccccc21`: the inhibition was 0.6% (inactive).

For the compound `COc1ccc(C2/C=C\CN(CC(C)C)CC(=O)N2Cc2ccc(F)cc2)cc1` (configuration not stated), the inhibition was 2.22% (inactive).

On to `CCCc1nnc(SCC(=O)Nc2ccc(C(=O)OCC)cc2)o1`, for which the inhibition was 2.66% (inactive).

Turning to `CC(=O)Nc1ccc(CN2CCN(Cc3ccc(F)c(F)c3)C(CCO)C2)cc1` (configuration not stated), the inhibition is 2.22% (inactive).

As for `CC(Sc1nnc(Cc2ccc([N+](=O)[O-])cc2)o1)C(N)=O` (configuration not stated), the inhibition was 2.62% (inactive).

`CCC(=C/c1sc2ccc3ccccc3c2[n+]1C)/C=C1\Sc2ccc3ccccc3c2N1C`: the inhibition is 9.85% (inactive).

Turning to `COc1ccccc1NC(=O)C1=C(C)Nc2ncnn2C1c1ccc(C)o1` (configuration not stated), the inhibition is -0.48% (inactive).

For the compound `COc1cc(NS(=O)(=O)c2ccc(NC(=O)c3ccc([N+](=O)[O-])cc3)cc2)ncn1`, the inhibition was 0.95% (inactive).

Take `C=CC1=C(C(=O)O)N2C(=O)[C@@H](NC(=O)/C(=N/OCC(=O)O)c3csc(N)n3)[C@H]2SC1`: the inhibition was 97.5% (active).

For `Cc1csc(NC(=O)C2CCCN2C(=O)OCC(C)C)n1` (configuration not stated), the inhibition was 0.97% (inactive).

As for `COc1ccc(CC(=O)Nc2c(C(N)=O)oc3ccccc23)cc1`, the inhibition is 2.54% (inactive).

As to `CCN1/C(=C\c2ccc3ccccc3[n+]2CC)Sc2cc(C)ccc21`, the inhibition was 13.3% (active).

For `CCCCNC(=O)C1(c2ccc(OC)cc2)CCOCC1`, the inhibition was 0.97% (inactive).

In the case of `Cc1ccc(NC(=O)CN(C)C(=O)COC(=O)C(C)(C)Oc2ccc(Cl)cc2)cc1`, the inhibition is 1.52% (inactive).

For `CCn1c(/C=C/c2ccc([N+](=O)[O-])o2)nc2ccccc2c1=O`, the inhibition is 17.8% (active).

Consider `O=C1Nc2cc(Cl)c(Cl)cc2N(O)N1c1cc(Cl)cc(Cl)c1`, for which the inhibition is -1% (inactive).

Consider `O=c1oc2c(Cl)cc(Cl)cc2cc1-c1nnc(Nc2ccccc2F)s1`, for which the inhibition is -1.06% (inactive).

On to `O=C(Nc1ccc(Br)cn1)c1ccc([N+](=O)[O-])o1`, for which the inhibition is 97.7% (active).

Take `Brc1ccc(CN2CC[C@H]3C=CCc4cccc(c43)C2)cc1`: the inhibition is 4.02% (inactive).

As to `COc1ccc(CNC(=O)C[C@H]2C[C@H](C(=O)N3CCOCC3)[C@@]3(C)c4[nH]c5cc(CCC(=O)N(C)C)ccc5c4CCN3C2=O)cc1OC`, the inhibition was -1.37% (inactive).

`O=C(CCCN1C(=O)CCC1=O)Nc1ccc(Cl)c(C(F)(F)F)c1`: the inhibition was 2.75% (inactive).

Consider `COC(=O)N/N=C/c1ccc(-c2ccc(Cl)c(Cl)c2)o1`, for which the inhibition was 1.71% (inactive).

As for `Cn1ccc(=Nc2ccc(NC(=O)c3ccc(N=c4ccn(C)c5ccc([N+](=O)[O-])cc45)cc3)cc2)cc1`, the inhibition was 95.1% (active).

In the case of `COC(=O)N/N=C/c1cn(CCCOc2ccc(C)cc2)c2ccccc12`, the inhibition was 3.22% (inactive).

Turning to `Cc1ccc(NC(=O)C(C)Sc2nnc(C3CC3)n2C2CC2)cc1S(=O)(=O)N1CCOCC1` (configuration not stated), the inhibition was -0.26% (inactive).

As for `O=C(NCCCN1CCCCCC1)C1CC(=O)N(C2CCCC2)C1` (configuration not stated), the inhibition is -0.68% (inactive).

Regarding `O=C(N/N=C\c1ccc(-c2ccc(Cl)c(Cl)c2)o1)C(=O)N1CCCC1`, the inhibition was -0.96% (inactive).

Consider `O=C(Oc1ccc([N+](=O)[O-])cc1)c1ccc2ccccc2n1`, for which the inhibition was 0.94% (inactive).

On to `Nc1nonc1-n1nnc(C(=O)N/N=C/c2cc(Br)ccc2O)c1CSC1=NCCS1`, for which the inhibition was 17.5% (active).

Regarding `O=[N+]([O-])c1ccc(N=Cc2c(O)ccc3ccccc23)cc1`, the inhibition was 39.5% (active).

Consider `COc1ccccc1NC(=S)N1CCN(c2ccc(F)cc2)CC1`, for which the inhibition is -2.49% (inactive).
